# In the library only some 3.5% were active in any assay of this set; here they are far more common.
# TEAD-YAP block: TEAD-YAP interaction inhibition. HEK-TIYL cells, TEAD-Gal4/YAP UAS-luciferase luminescence. inhibition, % at 9.12 µM. 640,000 compounds, 1.4% hits. AID 1259422; in the data active = inhibition above about 32%;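 also: 0% = median of test compound wells and 100% = reference inhibitor wells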
# MITF inh: blocks human microphthalmia-associated transcription factor; O75030; AlphaScreen MITF homodimerization, bead proximity signal; inhibition, % at 2.6 µM; 650,000 compounds, 0.91% hits; AID 1259374; in the data active = inhibition above about 50%;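 also: 0% = vehicle wells with protein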
# GPR151 ag: human GPR151 activation; Q8TDV0; PathHunter beta-arrestin GPR151 cells, luminescence; activation, % at 11.2 µM; 650,000 compounds, 1% hits; in the data active = activation above about 4.9%;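 also: 0% = median of compound wells and 100% = cells with positive control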
# Target sequence (Q8TDV0 whole entry, looked up): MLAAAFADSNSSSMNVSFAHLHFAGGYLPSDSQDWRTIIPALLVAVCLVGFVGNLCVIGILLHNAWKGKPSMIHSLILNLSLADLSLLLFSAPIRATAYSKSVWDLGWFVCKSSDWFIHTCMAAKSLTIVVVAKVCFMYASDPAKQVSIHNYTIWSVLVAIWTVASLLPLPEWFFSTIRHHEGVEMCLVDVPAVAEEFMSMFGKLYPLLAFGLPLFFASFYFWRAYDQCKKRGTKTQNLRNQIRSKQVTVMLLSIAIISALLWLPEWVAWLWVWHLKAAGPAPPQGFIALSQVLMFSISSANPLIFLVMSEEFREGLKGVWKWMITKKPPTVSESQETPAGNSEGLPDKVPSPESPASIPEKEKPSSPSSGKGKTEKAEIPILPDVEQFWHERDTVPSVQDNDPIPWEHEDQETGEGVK
# FBW7 act: human FBW7 E3 ligase activation, primary screen; normalized activity (activation), % at 26.1 µM; Q969H0; AlphaScreen FBW7–phospho-cyclin E peptide binding, activator screen; 650,000 compounds, 0.13% hits; in the data active = normalized activity above about 1.9%;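 also: purified mutant Fbw7 with reduced substrate affinity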
# MITF inh conf: confirmation of human MITF inhibitors | shares compounds with MITF inh | AlphaScreen MITF homodimerization, biotin/His-MITF beads | inhibition, % at 2.6 µM | 4,700 compounds, 16% hits;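 active = inhibition above a cutoff derived from the DMSO control wells, cut at about 28% in these data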;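 also: 0% = MITF dimer wells with DMSO only; inhibitors lower the bead chemiluminescence by keeping MITF from dimerizing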
# AlphaScreen DR: counter-screen: compounds optically interfering with AlphaScreen; shares compounds with MITF inh; AlphaScreen optical interference counterscreen, cell-free; 480 compounds, 6% hits; IC50, µM; call rule not given here
# AlphaScreen intf2: optically interferes with AlphaScreen signal; LysRS AlphaScreen counterscreen, signal interference, triplicate; AID 1259376; shares compounds with MITF inh; inhibition, % at 2.6 µM; 4,700 compounds, 7.6% hits;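 active = inhibition above a cutoff derived from the DMSO control wells, cut at about 30% in these data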
# * marks the source's active call; other numbers are inactive results; / = not tested or not shown.
SMILES,TEAD-YAP block,MITF inh,GPR151 ag,FBW7 act,MITF inh conf,AlphaScreen intf2,others
O=C(Nc1ccc(N2CCOCC2)cc1)c1ccc2nc(-c3cccs3)sc2c1,0.7,54.8*,1.1,-0.1,56.5*,4.6,AlphaScreen DR=>7.76
CC(=O)Nc1ccc(NC(=O)CN2CCN(C)CC2)cc1,-23.9,1.7,-0.8,0.5,/,/,
CCC(C)NS(=O)(=O)c1ccc(NC(=O)CN2CCOCC2)cc1 (centres undefined),-8.4,54.1*,0.3,0.0,3.5,16.6,
CCN=c1scc(C)n1/N=C/c1cccs1,-76.4,6.4,-0.2,-0.3,/,/,
O=C1C(Cc2ccccc2)N=C2c3ccccc3N=C(SCc3ccc(Cl)cc3)N12 (centres undefined),-7.0,2.3,0.6,-0.4,/,/,
COc1ccc(C(OCC(O)CNCCN(C)C)c2ccc(OC)cc2)cc1 (centres undefined),-2.2,66.7*,-1.1,0.7,10.9,10.4,
CCCCNC(=O)C1CC(=O)N(c2ccc(Br)cc2)C1 (centres undefined),7.2,6.3,-0.2,-0.1,/,/,
CCOC(=O)c1nnn(-c2nonc2N)c1CN1CCN(c2ccccn2)CC1,6.3,3.8,2.1,-0.1,/,/,
COc1cc(OC)cc(C(=O)Nc2nc3ccc4ccccc4c3s2)c1,-3.2,0.0,-0.1,0.1,/,/,
Cc1cc(NC(=O)c2ccc(N3CCCCS3(=O)=O)cc2)ccc1Br,10.1,19.7,-0.4,0.0,/,/,
COc1ccc(CN2CCN(C3CC4CCC3C4)CC2)cc1OC (centres undefined),13.8,63.5*,-0.1,-0.4,-15.8,-0.2,
COC(=O)C(NC(=O)c1ccccc1)c1ccccc1 (centres undefined),6.0,4.0,-1.0,0.0,/,/,
CC(=O)Nc1ccc(N2C(=O)c3ccccc3C2(O)Cc2ccccc2)cc1 (centres undefined),-2.4,54.9*,-0.2,0.0,33.2*,15.8,AlphaScreen DR=>6.48
COc1cc(CN2CCN(S(C)(=O)=O)CC2)ccc1OCc1ccccc1,6.0,54.4*,1.6,0.1,1.5,10.6,
COc1cc(OC)c(OC)cc1CNc1cccc(C)c1,0.7,51.6*,-0.8,-0.1,-6.2,0.1,
COC(=O)c1ccc2c(c1)C1C=CCC1C(c1ccc([N+](=O)[O-])cc1)N2 (centres undefined),-3.6,-5.5,-0.3,-0.1,/,/,
CCOc1cc(/C=C2\SC(N3CCN(C)CC3)=NC2=O)ccc1O,-3.2,13.8,1.9,-0.1,/,/,
COc1ccc(OC)c(/C=N/NC(=O)c2cccnc2)c1,10.6,3.9,-0.6,0.2,/,/,
Clc1ccc(CN2CCN(C3CC4CCC3C4)CC2)cc1 (centres undefined),-8.5,78.9*,-0.2,-0.1,15.9,18.5,
COc1cccc(S(=O)(=O)N2CCC(c3nc(-c4ccccc4)no3)CC2)c1,1.6,1.5,0.4,0.1,/,/,
C=CCc1cccc(C)c1OCCCN1CCCC1,7.6,56.7*,-0.2,0.7,15.9,15.6,
N#Cc1ccc2c(c1)N(Cc1ccc(F)cc1)C(=O)C1CCCN21 (centres undefined),1.7,3.0,0.7,0.1,/,/,
COc1ccc([C@@H]2CCN(C(=O)c3cc(F)cc(F)c3)C[C@H]2O)cc1,-8.6,-8.4,-0.5,0.1,/,/,
O=C(Nc1ccccc1)c1ccc(OC(=S)N2CCOCC2)cc1,-38.4,0.4,1.5,0.0,/,/,
Cc1ccccc1CN1CCN(CC2CC3C=CC2C3)CC1 (centres undefined),1.2,76.6*,-1.8,-0.3,-1.3,12.3,
SMILES,TEAD-YAP block,MITF inh,GPR151 ag,FBW7 act,MITF inh conf,AlphaScreen intf2,others
Cc1cc(OCCOCCN2CCOCC2)cc(C(C)C)c1,1.7,65.0*,-2.9,0.6,11.3,11.0,
CSc1cccc(C(=O)Nc2nc3c(s2)CCCC3)c1,-74.7,4.8,-0.4,-0.1,/,/,
CCOc1ccccc1-n1c(=S)sc2c(=O)n(-c3ccc(F)cc3)c(SCc3ccccc3C)nc21,1.1,4.9,-1.2,-0.1,/,/,
Fc1ccc(N2CCN(Cc3ccco3)CC2)cc1,6.1,51.7*,-0.3,0.1,15.2,4.8,
COc1cc(CN(C)CCN(C)C)cc(OC)c1O,3.0,54.9*,0.9,-0.2,-2.8,-4.1,
O=C(Cn1c(-c2ccccc2)noc1=O)Nc1ccc(N2CCCCCC2)cc1,12.9,54.1*,1.4,-0.6,15.3,16.6,
Cc1nc(N2CCOCC2)c2ccsc2n1,-0.4,82.3*,-0.9,-0.2,0.2,-6.0,
Cc1ccc(NC(=O)CSc2nc(=O)n(Cc3cccs3)c3c2CCC3)cc1F,3.8,-6.0,0.2,-0.2,/,/,
O=C(Nc1ccc(N2CCOCC2)cc1)c1ccc2nc(Nc3ccccn3)sc2c1,-14.2,70.0*,2.5,-0.2,78.9*,-18.4,AlphaScreen DR=>6.76
CC(C)NC(=O)c1cccc(NC(=O)Nc2ccc(-c3ncnc4[nH]cc(Cl)c34)cc2)c1,6.3,77.9*,0.2,1.0,88.0*,-19.1,AlphaScreen DR=>6.48
